Results as given in ChEMBL document CHEMBL3988442, “University of Dundee, Small-Polar-MMV Screening Library” (2021).
Screen size: about 48,000 compounds; about 13,000 (27%) showed an effect of 50% or more. Some of the results follow.

Each molecule was assayed on Wolbachia pipientis (assay: Anti-Wolbachia Cell-Based Screen). Details: 5 µM.
Assay type: functional
Design: scale not given: in the data most compounds retested in dose-response had high values

Compound	Percent Effect
Cc1nnc(C(C)NCC2(c3c(F)cccc3F)CCCC2)o1 (centres undefined)	5.955%
CCSc1ncc(CN2C[C@H]3CC[C@@H]2CN(C2CCOCC2)C3)cn1	15.93%
CC(=O)c1c(F)cccc1N1CCC(NS(=O)(=O)c2ccccc2)CC1	-17.75%
Fc1ccccc1CN1C[C@@H]2CN(Cc3cccnc3)CCO[C@@H]2C1.O=C(O)C(F)(F)F.O=C(O)C(F)(F)F.O=C(O)C(F)(F)F	0.8548%
Cc1cccc(NC(=O)NC2CCN(C3CCOC3)CC2)c1 (centres undefined)	-12.46%
COc1cccc(CN(C)Cc2nc3c(cnn3C)c(=O)[nH]2)c1OC	14.32%
Cn1nnnc1SCCNC(=O)c1cccc2ccnn12	0.6807%
Cc1nc(CN2CCC(C(=O)O)(n3ccc(-c4ccco4)n3)CC2)co1	4.507%
CNc1cccc(C2CCCN(C(=O)c3cncs3)C2)n1 (centres undefined)	121.7%
Cc1nc2n(n1)CC(NCc1nnc(C(C)(C)C)o1)CC2 (centres undefined)	-15.95%
CC(C)Cc1nc(CS(=O)(=O)C(C)C(=O)N2CCOCC2)no1 (centres undefined)	1.312%
CCc1c(C)nc2n(c1=O)CC(C(=O)Nc1nc3c(s1)CCCC3)CS2 (centres undefined)	1.424%
O=C(CN1CCCCC1Cn1cncn1)NCc1ccccn1 (centres undefined)	-8.236%
CC(=O)NCc1nc(CCOc2ccc(Cl)cc2)no1	-0.6631%
COc1ccc(CN2CCC3(CC(=O)N(c4cccc(F)c4)C3)C2)cc1.O=C(O)C(F)(F)F (centres undefined)	28.15%
NC(=O)CN(C(=O)Cc1ccc(C(F)(F)F)cc1)C1CCCC1	1.7%
Cc1cc2c(cc1Cl)C=CC1(CCN(C(=O)N3CCOCC3)CC1)O2	95%

Compound	Percent Effect
CC1CCCCN1c1nc2c(c(=O)[nH]1)CCN(Cc1ccc(O)cc1)C2 (centres undefined)	108.9%
CC(NC(=O)CCc1nc(C(C)(C)C)no1)c1nnc2n1CCC2 (centres undefined)	1.388%
Cc1nn(CCO)c(C)c1CNC1CCC(C)(C)c2ccccc21 (centres undefined)	-8.145%
CCN1CCC2(CC1)CC(NC(=O)NC)c1cc(C)ccc12.O=C(O)C(F)(F)F (centres undefined)	-18.25%
CN(C)CCOCC1CN(C(=O)c2cccn2C)Cc2ccnn2C1.O=C(O)C(F)(F)F.O=C(O)C(F)(F)F (centres undefined)	-5.365%
Cc1ccc(NC(=O)NC(C)(C)c2noc(C)n2)cc1	-4.171%
O=C(NCCN1CCOCC1)N1CCN(c2ccccc2)CC1	-9.765%
Cc1cc(CS(=O)(=O)N(C)C(C)c2ccc(F)cc2)on1 (centres undefined)	-9.775%
CN1CC(C)(C)CN(C(=O)CCc2ccccc2)CC1=O	83.23%
CCN(Cc1ccncc1)C(=O)c1cn(CC2CCCNC2)nn1 (centres undefined)	-3.068%
Cc1cnn(CCNCc2cccnc2)c1	-0.61%
COCc1ncn2c1CN(C(=O)c1cnc3ccccc3c1)CC2	79.69%
O=S1(=O)NC(c2ccnc(N3CCCCC3)n2)=Nc2ccccc21	89.99%
Cc1n[nH]c(C)c1-c1cc(-c2cc[nH]c2)nc(N)c1C#N	123.5%
c1cnnc(N2CCCC2CNCc2cccs2)c1 (centres undefined)	108.7%
COC[C@@]12CCC[C@@H]1CN(C(=O)Cc1ccco1)C2	-55.3%
CCC(=O)N1CCN(Cc2cc(-c3ccncc3)nn2C)CC1	-2.828%
